Yeast superoxide – reduction of superoxide in aged yeast, primary screen, HTS | S. cerevisiae aged cells, superoxide DHE fluorescence; active compounds read low | superoxide response (% of plate mean), % at 10 µM | 0.18% of 330,000 active | AID 2690, 2010;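 active = superoxide response under a set limit, about three screen SD below normal, cut at about 65% in these data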;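 note: yeast aged for seven days with compound at 30 °C before DHE staining; 100% = average MFI of all compound-treated wells on the plate with controls excluded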
HIF act – HIF pathway transcriptional activators, primary screen, cell-based, U2OS HRE-luciferase, luminescence; 0.32% of 300,000 active; U2OS HRE-luciferase reporter; normalized: DMSO 0%, desferrioxamine 100%; activation, % at 7.5 µM (by protocol);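 active = mean activation of at least 10% of the iron chelator positive control signal, with at least half of replicates also reaching 10%; inconclusive = mean and replicate majority disagree about reaching 10%; inactive = mean and most replicates under 10%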
LANA-H2A inh – blockers of LANA interaction with H2A/H2B – biochemical, FP readout, HTS, primary screen; Protein LANA1 (Human herpesvirus 8 type P (isolate GK18)), Q9QR71; cell-free LANA-H2A/H2B peptide, fluorescence polarization; inhibition, % (no concentration beside the values); 0.6% of 320,000 active; AID 2629, 2010; in the data active = inhibition mostly above about 10%, no sharp cut-off; inactive = mostly below about 6.7%
HDAC3 inh – HDAC3 deacetylase inhibitors, primary screen, biochemical, fluorescence, cell-free homogeneous; Histone deacetylase 3 (Homo sapiens), O15379; recombinant HDAC3, fluorogenic peptide/trypsin coupled; inhibition, % at 8.3 µM; 0.15% of 320,000 active; AID 2718, 2010; in the data active = inhibition above about 26%, passing the limit was not always enough; inconclusive = no clear call, values can overlap the other calls
Target sequence (O15379 whole entry, looked up): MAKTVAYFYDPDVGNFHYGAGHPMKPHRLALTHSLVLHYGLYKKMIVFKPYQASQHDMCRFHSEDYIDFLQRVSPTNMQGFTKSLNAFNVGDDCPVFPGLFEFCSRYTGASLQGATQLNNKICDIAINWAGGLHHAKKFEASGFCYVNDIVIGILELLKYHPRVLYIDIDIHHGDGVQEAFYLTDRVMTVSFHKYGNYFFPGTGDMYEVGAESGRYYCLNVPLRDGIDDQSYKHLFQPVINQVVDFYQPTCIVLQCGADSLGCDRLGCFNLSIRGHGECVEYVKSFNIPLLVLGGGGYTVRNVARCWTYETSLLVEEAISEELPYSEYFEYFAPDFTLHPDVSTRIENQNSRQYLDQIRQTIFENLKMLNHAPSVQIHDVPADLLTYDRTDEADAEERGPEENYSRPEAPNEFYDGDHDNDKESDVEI
Superoxide pick – superoxide lowering in aged yeast cells, confirmation, cherry picked compounds | superoxide response (% of plate), % at 10 µM | shares compounds with Yeast superoxide | 1% of 850 active | AID 434994, 2010 | S. cerevisiae aging, superoxide DHE fluorescence; active compounds read low;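 active = superoxide signal below 65% of the plate average of sample wells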;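 note: cells aged with compound for 7 days at 30 degrees C before staining; 100% equals mean DHE fluorescence of all compound wells on the plate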
DHE counter – DHE quenching or ROS scavenging interference in aged yeast, artefact control for yeast caloric restriction mimetic project, S. cerevisiae BY4741, flow cytometry; shares compounds with Yeast superoxide; fluorescence response, % at 10 µM; DHE fluorescence; active compounds read low; 850 tested, under 10 active;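 active = fluorescence response below 15%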;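 note: percent of the mean fluorescence averaged over all compound wells on the plate; lower means stronger quenching of DHE signal or ROS scavenging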
An asterisk follows results filed as active; ? = inconclusive; . = no result given. In the library only some 1.2% were active in any assay of this set; here they are far more common.

SMILES	Yeast superoxide	HIF act	LANA-H2A inh	HDAC3 inh	Superoxide pick	DHE counter
CC12CCC(C(=O)N3CCC(Cc4ccccc4)CC3)(C(=O)C1=O)C2(C)C (stereo unspecified)	80.5	-0.4	-3.5	0.8	.	.
O=C(CN1CCN(c2ccccn2)CC1)Nc1ccc(F)c(F)c1	95.9	0.1	-2.0	-1.0	90.2	88.2
O=c1cc(O)c2c(=O)n(Cc3ccccc3)c3ccccc3c2o1	70.4	0.1	-3.8	-1.1	.	.
CCN(CC)C(=O)Cn1nnc(-c2ccc(S(C)(=O)=O)cc2)n1	96.3	-0.1	1.5	-2.4	.	.
CCOC(=O)N1CCC(N(CCN(C)C)C(=S)Nc2cc(Cl)ccc2C)CC1	84.4	-0.1	-0.6	-11.0	.	.
Fc1ccccc1COc1ccc(C(=S)N2CCCC2)cc1	64.8*	1.6	-1.1	-1.7	107.2	92.7
COc1ccc(CNS(=O)(=O)c2ccc3oc(C(=O)O)c(C)c3c2)cc1	63.4*	-0.8	-1.9	3.8	100.5	120.7
COc1ccc(Cl)cc1NC(=O)C(C)N1CCN(c2ccccn2)CC1 (stereo unspecified)	104.5	-1.5	3.2	-1.2	96.9	96.1
CCn1c2ccccc2c2cc(N)ccc21	99.2	0.0	-1.3	-16.1	95.8	96.4
CCN(CC(=O)Nc1cc(C)nn1-c1nc(C)cc(C)n1)Cc1ccccc1	117.9	0.3	3.0	4.2	.	.
COc1ccc(S(=O)(=O)N(CC(=O)N2CCCCCC2)c2ccccc2OC)cc1	99.2	0.6	-2.2	-0.9	.	.
Oc1c(N=NC(=S)Nc2ccccc2F)c2ccccc2n1Cc1ccccc1F	101.9	-0.8	-0.9	-1.4	.	.
CCc1ccc(NC(=O)CSc2nnc(-c3ccccn3)n2C)cc1	64.8*	-0.2	-0.5	-3.1	88.6	90.7
O=C(COC(=O)c1cc(S(=O)(=O)N2CCOCC2)ccc1F)c1ccccc1	97.3	.	-1.2	-1.7	.	.
CC(C)NC(=O)c1ccc(C(C)C)cc1	52.0*	-3.3	-12.6	-1.4	108.0	105.6
O=C1/C(=C/c2cccnc2)CC/C1=C\c1cccnc1	118.2	0.2	0.0	-1.2	.	.
O=C(Nc1ccc(Cl)cc1)[C@@H]1[C@@H]2C(=O)N(c3ccc(Cl)cc3)C(=O)[C@@H]2[C@H]2C=CC=NN21	64.0*	0.5	3.6	-12.6	98.9	93.2
O=C(CN1CCN(c2ccccc2F)CC1)c1ccc2cc[nH]c2c1	62.7*	0.6	4.5	-1.6	96.5	88.5
COc1ccccc1C(=O)N1CCN(c2cccc(Cl)c2)CC1	95.5	-0.6	-0.5	-3.3	79.5	96.8
COc1ccc2c(c1)c1nnc(SC)nc1n2C	43.8*	1.7	-0.3	-1.7	66.5	87.4
C=CCn1c(SCC(=O)Nc2cc(C)ccc2OC)nnc1-c1ccco1	115.5	-0.3	3.4	-1.1	95.8	91.1
O=C(Nc1ccc(Br)cc1)c1cccc(-n2cnnn2)c1	98.9	0.3	-2.1	2.1	.	.
COc1ccc(NC(=O)COC(=O)CCc2ccc(S(=O)(=O)N3CCOCC3)cc2)cc1OC	99.8	.	-0.9	0.0	.	.
CCOc1ccc(NC(=O)CCn2nc(C)c(S(=O)(=O)N3CCCCC3)c2C)cc1	58.3*	0.0	3.9	4.6	98.6	98.5
CCC(CC)NCc1ccc2c(c1)c1ccccc1n2CC	101.2	-0.7	-1.6	-1.4	107.0	93.0
SMILES	Yeast superoxide	HIF act	LANA-H2A inh	HDAC3 inh	Superoxide pick	DHE counter
Cc1ccc(S(=O)(=O)N2CCCC2C(=O)O)cc1 (stereo unspecified)	91.6	0.0	-2.3	-3.5	.	.
N#CCc1nn(-c2ccccc2)c2ncnc(N)c12	88.2	-0.2	0.3	0.3	102.2	103.1
O=C(CNC(=O)c1cn2ccccc2n1)Nc1ccc(F)c(F)c1	87.3	1.2	-1.9	1.5	.	.
COc1cc2c(cc1OC)[C@H](C)N(C(=O)NCc1ccccc1)CC2	80.5	-1.6	2.4	12.2	.	.
Cc1ccc2c(c1)C=CC(C)(C)S2=O (stereo unspecified)	63.6*	-0.5	2.2	-0.4	97.2	112.1
Cc1cc(/C=N/NC(=O)C(O)(c2ccccc2)c2ccccc2)c(C)n1-c1ccc(C(=O)O)cc1	55.5*	-0.1	-5.3	.	96.4	105.2
O=C(CSc1nnnn1-c1ccccc1)Nc1ccc(N2CCOCC2)c(Cl)c1	113.6	0.0	-1.9	0.6	.	.
CCc1ccc(NC(=O)CSc2ccc(-c3ccccn3)nn2)cc1	58.8*	12.6*	-1.5	-10.0	125.6	112.7
CSc1nccc(Oc2ccccc2Cl)n1	71.6	0.0	-4.2	1.0	.	.
CCc1nnc(NC(=O)c2ccc(S(=O)(=O)N3CCCC(C)C3)cc2)o1 (stereo unspecified)	64.2*	0.5	-7.3	2.3	102.6	107.1
Cc1ccc(-n2cc(-c3ccccc3)c3c(NN4CCOCC4)ncnc32)cc1	62.2*	-0.6	5.3	6.4	88.0	101.0
CCCOC(=O)Nc1cc(OC)ccc1[N+](=O)[O-]	117.6	1.3	0.7	?	.	.
CN(CCC#N)C(=O)COC(=O)C1c2ccccc2Oc2ccccc21	97.2	0.8	-5.4	-2.0	.	.
COC(=O)c1cccc2nc3c(C(C)O)cccc3nc12 (stereo unspecified)	50.0*	0.1	-2.5	7.2	65.9	113.0
Cc1ccc(NC(=O)CSc2ccc(-c3ccccn3)nn2)cc1F	112.7	3.5	0.0	2.3	110.1	98.4
COc1ccc(Br)cc1/C=N/n1c(C)nc2ccccc2c1=O	.	0.1	.	.	.	.
Cc1ccc(C(=O)OCC(=O)N(C)C2CCS(=O)(=O)C2)cc1S(=O)(=O)N1CCCCC1 (stereo unspecified)	105.0	-0.8	-4.3	0.7	.	.
CN(C)S(=O)(=O)N1CCN(c2cccc(Cl)c2)CC1	64.3*	0.1	1.9	-1.2	108.8	89.4
O=C(COc1ccccc1)Nc1ccccc1Oc1ccccc1	98.5	-0.2	0.5	1.9	.	.
COc1ccc(S(=O)(=O)N2CCOC2CNC(=O)C(=O)NCCN2CCOCC2)cc1 (stereo unspecified)	94.7	0.3	-2.6	2.4	.	.
C=CCc1c(C)nc2c(C)cccc2c1SC(=N)N	85.8	0.5	-1.6	-2.3	.	.
O=C1CC(=C2c3ccccc3-c3ccccc32)C(=O)N1CCCCN1CCN(c2ccccc2)CC1	14.6*	0.0	-3.1	2.7	97.2	94.1
O=C(CCC1CCCC1)NCCS(=O)(=O)N1CCN(c2ccccc2)CC1	90.3	3.3	-2.2	6.8	.	.
C/C(CC(=O)Nc1ccc(Br)cc1)=N\NC(=O)Cc1csc(N)n1	.	0.7	.	.	.	.
N#C/C(=N\Nc1cccc(C(F)(F)F)c1)C(=O)c1ccsc1	63.7*	1.8	-0.5	-7.3	107.8	106.2
CCOC(=O)c1c(CC(C)C)csc1N	93.8	-0.4	3.3	0.6	.	.
C=CCNC(=S)NCC	65.1*	-12.1	0.1	.	97.8	96.5
NC(=O)CC1C(=O)N(c2ccc(Cl)cc2)C(=S)N1NC(=O)c1cccc(F)c1 (stereo unspecified)	20.9*	-9.1	-2.4	5.7	98.8	106.8

Screens deposited in PubChem by several laboratories.
